For twelve molecules, growth results are on record in PubChem BioAssay (NCI).

Molecules are shown by their SMILES. The panel holds about 83,000 compounds, 20% with a hit somewhere; the sample as a whole holds those more often.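 A percent growth of 40 corresponds to 60% growth inhibition; 0 means no net growth; -100 means all cells died. Active threshold: below 10.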 Unmarked numbers belong to inactive results. Calls of active or inactive are those of the source.

Holding throughout (test): NCI-60 one-dose screen, 48 h (100 = growth as untreated, 0 = no growth, -100 = all killed)
Conditions in all cases: 10 µM unless noted

The subject of assay [1] is T-47D breast.
Assay [2] concerns BT-549 breast.
Assay [3] concerns MDA-MB-435 melanoma.
Assay [4] concerns SW-620 colon.
The subject of assay [5] is MCF7 breast.
Assay [6] has as its system HCT-116 colon.
The test system of assay [7] is HCC-2998 colon.
In assay [8] the test system is KM12 colon.

As for `CC1=CCc2ccccc21`, the growth in assay [1] was 96.8%; in assay [2], 93.5%; in assay [3], 106%; in assay [4] it was 95.6%; in assay [5], 90.5%; in assay [6] it was 101%. The results for the growth in assay [7] and in assay [8] were 108% and 103%, respectively.
Consider `CCC(Br)(CC)C(=O)c1ccc(OCC(=O)O)c(Cl)c1Cl`, for which the growth in assay [1] was 112%; in assay [2] it was 79.1%; in assay [3], 101%; in assay [4], 112%; in assay [5], 92.8%; in assay [6], 102%. For the same molecule, the values for the growth in assay [7] and in assay [8] were 91.5% and 103%, respectively.
Regarding `C#CCNC(=O)CC[C@@H](C)[C@H]1CC[C@H]2[C@@H]3CC[C@@H]4CC(=O)CC[C@]4(C)[C@H]3CC[C@]12C`, the growth is 4.15% [100 µM] (active) in assay [1]; -60% [100 µM] (active) in assay [2]; -39.7% [100 µM] (active) in assay [3]; -58.2% [100 µM] (active) in assay [4]; -6.31% [100 µM] (active) in assay [5]; -1.19% [100 µM] (active) in assay [6]. Also, the growth in assay [7] was 0.203% [100 µM] (active); in assay [8], -26.6% [100 µM] (active).
On to `C=C(C)[C@@H]1CC[C@]2(C(=O)NCCNCCNCCN)CC[C@]3(C)[C@H](CC[C@@H]4[C@@]5(C)CC[C@H](O)C(C)(C)[C@@H]5CC[C@]43C)[C@@H]12`, for which the growth in assay [1] is -32.6% [100 µM] (active); in assay [2], -51.9% [100 µM] (active); in assay [3], -89.2% [100 µM] (active); in assay [4] it was -86.7% [100 µM] (active); in assay [5], -60.5% [100 µM] (active); in assay [6], -26.5% [100 µM] (active). Further, the values for the growth in assay [7] and in assay [8] were -90.4% [100 µM] (active) and -52.2% [100 µM] (active), respectively.
For the molecule `CC(C)[C@H]1CCC2=C3CC[C@]45OC(=O)[C@@]6(CCC(C)(C)C[C@H]64)CC[C@@]5(C)[C@]3(C)CC[C@@]21C`, the growth was 53.9% [100 µM] in assay [1]; 82.1% [100 µM] in assay [2]; 78.5% [100 µM] in assay [3]; 78.7% [100 µM] in assay [4]; 61.2% [100 µM] in assay [5]; 51.6% [100 µM] in assay [6]. Besides, the growth in assay [7] was 97.9% [100 µM]; in assay [8], 76% [100 µM].
Regarding `O=C(Nc1ccc(F)cc1)c1ccccc1`, the growth is 104% in assay [1]; 84.8% in assay [2]; 97.3% in assay [3]; 101% in assay [4]; 96% in assay [5]; 103% in assay [6]. For the same molecule, the growth is 109% in assay [7] and 104% in assay [8].
As to `C1=C[C@H]2O[C@@H]1c1ccc3[nH]ccc3c12`, the growth was 110% in assay [1]; 108% in assay [2]; 0.425% (active) in assay [3]; 73.4% in assay [4]; 96.1% in assay [5]; 97.9% in assay [6]. The growth is 86.7% in assay [7] and 79.5% in assay [8].
Take `Nc1cc(N)c(N=Nc2ccc(S(=O)(=O)O)cc2)cc1N=Nc1ccc(-c2ccc(N=Nc3ccc(O)c(C(=O)O)c3)cc2)cc1`: the growth was 90.1% in assay [1]; 113% in assay [2]; 100% in assay [3]; 105% in assay [4]; 95.5% in assay [5]; 102% in assay [6]. Moreover, the figures for the growth in assay [7] and in assay [8] were 104% and 101%, respectively.
Turning to `O=C(Nc1ccc(CN2CCOCC2)c(C(F)(F)F)c1)c1nc2ccc3[nH]ncc3c2c2c1CCCC2`, the growth in assay [1] was 62.6%; in assay [2] it was 136%; in assay [3], 96.6%; in assay [4], 99.4%; in assay [5] it was 83.1%; in assay [6], 79.4%. Further, the growth is 116% in assay [7] and 83.9% in assay [8].
As for `Cc1ccc(S(=O)(=O)Oc2ccc([N+](=O)[O-])cc2[N+](=O)[O-])cc1`, the growth in assay [1] is 94.5%; in assay [2] it was -8.38% (active); in assay [3], 25.2%; in assay [4], 18.4%; in assay [5], 70.7%; in assay [6], 5.12% (active). For the same molecule, the growth was 99.8% in assay [7] and 102% in assay [8].
`C=C(C)[C@@H]1CC[C@]2(C(N)=O)CC[C@]3(C)[C@H](CC[C@@H]4[C@@]5(C)C/C(=C/c6cccnc6)[C@H](O)C(C)(C)[C@@H]5CC[C@]43C)[C@@H]12`: the growth in assay [1] is 16.1% [100 µM]; in assay [2], 26.6% [100 µM]; in assay [3] it was 9% [100 µM] (active); in assay [4], 18.8% [100 µM]; in assay [5], 11.3% [100 µM]; in assay [6], 7.1% [100 µM] (active). Also, the growth is 19.5% [100 µM] in assay [7] and 14.2% [100 µM] in assay [8].
On to `CCOC(=O)c1cc(C(=O)c2ccc(OC)c(OC)c2)n2ccc(-c3ccccn3)cc12`, for which the growth in assay [1] was 23.1%; in assay [2], 93.6%; in assay [3] it was 70.7%; in assay [4] it was 58.6%; in assay [5], 73.3%; in assay [6], 99.9%. Further, the values for the growth in assay [7] and in assay [8] were 90.5% and 77.4%, respectively.
